In PubChem BioAssay (NCATS):
Inconclusive results are not listed. Entries that show only a call come without a potency. The source made the active and inactive calls. Calls come from the whole dose curve; as a rule, active = well fitted curve in the direction sought with a large enough effect; inconclusive = small, poorly fitted or top-dose-only effect, or another doubt; inactive = no such curve, though single readings can be large; an effect the other way counts as inactive or inconclusive.

What was measured:
[1] = target: Aldehyde dehydrogenase, mitochondrial (Homo sapiens) (UniProt P05091); experiment: qHTS for Inhibitors of the Aldehyde Dehydrogenase Family (ALDH2) Primary screen (AID 2061308); note: nearly all actives have a fitted effect of over 55% in size
[2] = target: Retinaldehyde dehydrogenase 3 (Homo sapiens) (UniProt P47895); experiment: qHTS for Inhibitors of the Aldehyde Dehydrogenase Family (ALDH1A3) Primary screen (AID 2061315)

Row | Compound | Potency [1] | Potency [2]
1 | CC(C)c1cccc(C(C)C)c1NC(=O)Nc1ccc(Sc2ccc([N+](=O)[O-])cc2)cc1 | inactive | inactive
2 | CC(=O)Nn1c(C)nc2sc3c(c2c1=O)CCNC3 | inactive | inactive
3 | C=C1C(=O)O[C@@H]2C[C@H](C)[C@@H]3CC(=O)[C@H](O)[C@@]3(C)C[C@H]12 | inactive | inactive
4 | O=C1CCCC2=C1C(c1[nH]ncc1Cl)N=C(Nc1nc3cc(Cl)ccc3o1)N2 (stereo not drawn) | inactive | inactive
5 | Cc1ccc(S(=O)(=O)NCC(=O)Nc2nc(-c3ccccc3)cs2)cc1 | inactive | inactive
6 | O=S1(=O)N=C(Oc2ccccc2C(F)(F)F)c2ccccc21 | inactive | inactive
7 | Cc1cc(C)nc(NC(=S)N2CCN(C3=Nc4ccccc4Oc4ccccc43)CC2)c1 | inactive | inactive
8 | O=S(=O)(c1ccc2c(c1)OCCO2)N1CCN(S(=O)(=O)c2ccco2)CC1 | inactive | inactive
9 | Cc1cc2c(s1)c1cnn(Cc3c(F)c(F)c(C(F)(F)F)c(F)c3F)c(=O)c1n2C | inactive | inactive
10 | COc1ccc(C2=Nn3c(nnc3-c3ccccc3C(F)(F)F)SC2)cc1OC1CCOC1 (stereo not drawn) | inactive | inactive
11 | Cn1nnnc1Sc1ncnc2scc(-c3ccc(Br)cc3)c12 | inactive | inactive
12 | COc1cc(NS(=O)(=O)c2ccc(C)cc2)c(C(=O)Nc2nc(-c3ccccc3)cs2)cc1OC | inactive | inactive
13 | CCN1CCCC1Cn1c(-c2ccccc2)nc2c(NCCOC)nc(C)nc21 (stereo not drawn) | inactive | inactive
14 | COc1cc(O)c(C(CC(=O)N2CC(C)CC(C)C2)c2ccc3c(c2)OCCO3)c(OC)c1 (stereo not drawn) | inactive | inactive
15 | O=C(Nc1ccc(F)c(F)c1)Nc1nnc(-c2ccncc2)s1 | inactive | inactive
16 | Cc1c(P(=S)(c2ccccc2)c2ccccc2)c2ccccc2n1C(=O)NCc1ccc(F)cc1 | inactive | inactive
17 | O=C(/C=C/c1ccccc1)OCC1=CC[C@@H]2C(C(=O)O)=CO[C@@H](O[C@@H]3O[C@H](CO)[C@@H](O)[C@H](O)[C@H]3O)[C@H]12 | inactive | inactive

Row | Compound | Potency [1] | Potency [2]
18 | O=C(N/C=C/c1ccccc1)c1cccc([S+](=O)([O-])Nc2ccccc2F)c1 | inactive | inactive
19 | COc1ccc(-c2nnc3n2N=C(c2ccccc2OC)CS3)c(OC)c1 | inactive | inactive
20 | CCOc1cc(C)c(Cl)cc1S(=O)(=O)n1cnc2ccccc21 | inactive | inactive
21 | O=C(/C=C/c1c(F)c(F)c(F)c(F)c1F)Nc1cccc([S+](=O)([O-])Nc2ccccc2F)c1 | inactive | inactive
22 | S=C(Nc1ccc(Cl)c(Cl)c1)Nc1nnc(-c2ccncc2)s1 | inactive | inactive
23 | O=c1ccc2ccc(OCCCCN3CCN(c4cccc5sccc45)CC3)cc2[nH]1 | inactive | inactive
24 | COc1ccccc1C(=O)N1CCc2cc(-c3nc(NC(=O)Cc4ccc5c(c4)OCO5)sc3C)ccc21 | inactive | inactive
25 | COc1ccc(OC)c(Nc2nn3c(=O)c4ccccc4nc3s2)c1 | inactive | inactive
26 | Cc1noc(C)c1-c1ccc2ncnc(NCc3cccc(F)c3)c2c1 | inactive | inactive
27 | Cc1cc(S(=O)(=O)Nc2cnccc2C(=O)Nc2nc(-c3ccccc3)cs2)c(C)o1 | inactive | inactive
28 | COc1cccc(C2c3c(ncn(-c4ccc(F)cc4)c3=N)Oc3ccc4ccccc4c32)c1 (stereo not drawn) | inactive | inactive
29 | Cc1csc(CNc2ncnc3ccc(-c4cccnc4)cc23)c1 | inactive | inactive
30 | Cc1cc2c(s1)c1cnn(Cc3ccc(SC(F)(F)F)cc3)c(=O)c1n2C | inactive | inactive
31 | Cc1cc(C)nc(NC(=S)N2CCN(c3nccc4ccccc34)CC2)c1 | inactive | inactive
32 | COc1ccc(S(=O)(=O)NC2CCN(C#N)CC2)cc1 | inactive | inactive
33 | O=C(Nc1cccc2c1cnn2-c1ccc(F)cc1)c1ccccn1 | inactive | inactive
34 | O=C(OCC#CCSc1nnc(-c2cccc3ccccc23)o1)c1cnc[nH]1 | inactive | inactive
